Only some compounds are listed: those with a hit (about 12% of all), similar ones and a draw of the others.
G9a block – qHTS Assay for Inhibitors of Histone Lysine Methyltransferase G9a. Potency, µM (titrated, usually from 102 µM), most hits filed as inhibitors. AID 504332, 2011. 350,000 compounds, 8.8% hits. G9a H3K9 monomethylation, AlphaScreen, 2 h. Histone-lysine N-methyltransferase EHMT2 (Homo sapiens), Q96KQ7; also: nearly all actives have a fitted effect of over 75% in size
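Signal arises when biotinylated H3K9 peptide, once monomethylated, bridges streptavidin donor and antibody-captured acceptor beads. Enzyme at 20 nM was preincubated 15 min with test compounds; peptide 500 nM and SAM 20 uM then reacted for 2 h.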
Sfp PPTase inh – qHTS Assay for Inhibitors of Bacillus subtilis Sfp phosphopantetheinyl transferase (PPTase). Potency, µM, usual class: inhibitors. 4'-phosphopantetheinyl transferase ffp (Bacillus subtilis), Q9F4F7. 310,000 compounds, 3.5% hits. Biochemical Sfp PPTase activity, qHTS;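 also: the enzyme is Sfp with the accession as filed and its product quenches rhodamine fluorescence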
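Sfp 15 nM + cpd, 15 min RT; start w/ rhodamine-CoA 5 uM, BHQ-2-YbbR 12.5 uM (final); 50 mM Hepes pH 7.6, 10 mM MgCl2, 0.01% NP-40, 0.01% BSA; read 525/598 nm at 0 and 30 min.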
HP1b chromo inh – HTS for Inhibitors of HP1-beta Chromodomain Interactions with Methylated Histone Tails; 390,000 compounds, 0.56% hits; Chromobox protein homolog 1 (Homo sapiens), P83916; AlphaScreen HP1-beta / biotin-H3K9me3 peptide binding; Potency, µM (doses to about 114 µM), usual class: inhibitors; AID 540317, 2011; also: nearly all actives have a fitted effect of over 70% in size
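AlphaScreen: HP1-beta (50 nM) preformed 30 min with biotin-H3(1-18)K9me3 peptide (50 nM) in PBS pH 7.4, 0.01% Tween-20. Compound added for 30 min at RT, then streptavidin donor/nickel chelate acceptor beads (10 ug/mL) for 30 min.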
BAZ2B inh – qHTS Assay for Inhibitors of BAZ2B; 360,000 compounds, 4.4% hits; AID 504333, 2011; AlphaScreen BAZ2B-H3K14Ac peptide displacement; Potency, µM (highest dose often 114 µM), usual class: inhibitors; also: nearly all actives have a fitted effect of over 60% in size
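Protein-peptide AlphaScreen: BAZ2B 50 nM, b-H3K14Ac 50 nM, 1x PBS pH 7.4 + 0.01% Tween-20. Preincubation 30 min RT; cpd 30 min RT (top 110 uM); beads 20 min RT, light-protected.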
TDP1 block – qHTS Assay for Inhibitors of Tyrosyl-DNA Phosphodiesterase (TDP1); Potency, µM (doses to about 130 µM), most hits filed as inhibitors; Tyrosyl-DNA phosphodiesterase 1 (Homo sapiens), Q9NUW8; 350,000 compounds, 0.28% hits; recombinant TDP1, AlphaScreen DNA substrate cleavage; also: nearly all actives have a fitted effect of over 40% in size
Target sequence (Q9NUW8 whole entry, looked up): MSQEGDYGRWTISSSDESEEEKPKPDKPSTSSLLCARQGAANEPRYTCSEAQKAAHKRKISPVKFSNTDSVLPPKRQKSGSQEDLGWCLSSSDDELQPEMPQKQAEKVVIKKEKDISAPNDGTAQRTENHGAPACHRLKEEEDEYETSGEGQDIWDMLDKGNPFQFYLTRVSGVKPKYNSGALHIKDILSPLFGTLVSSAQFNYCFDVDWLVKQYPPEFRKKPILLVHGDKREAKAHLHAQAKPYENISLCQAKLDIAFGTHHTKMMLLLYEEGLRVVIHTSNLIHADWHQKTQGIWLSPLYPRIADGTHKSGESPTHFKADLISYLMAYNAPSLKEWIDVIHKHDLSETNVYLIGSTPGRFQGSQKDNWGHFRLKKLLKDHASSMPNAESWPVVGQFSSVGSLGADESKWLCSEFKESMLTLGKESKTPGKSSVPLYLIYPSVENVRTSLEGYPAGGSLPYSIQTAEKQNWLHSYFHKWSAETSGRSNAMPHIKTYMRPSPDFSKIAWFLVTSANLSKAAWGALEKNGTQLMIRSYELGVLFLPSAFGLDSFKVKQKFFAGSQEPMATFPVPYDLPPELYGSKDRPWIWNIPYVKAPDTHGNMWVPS
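Tdp1 1 nM final; 15 min RT w/ cpd; substrate 15 nM, 5 min; beads 10 ug/ml, 10 min; AlphaScreen read. Neg ctrl: no enzyme.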
JMJD2A Tudor inh – qHTS Assay for Inhibitors of JMJD2A-Tudor Domain. 390,000 compounds, 4.4% hits. AlphaScreen JMJD2A-Tudor / H3K4me3 peptide binding. Potency, µM (series often up to 114 µM), hits mostly inhibitors. AID 504339, 2011. Lysine-specific demethylase 4A (Homo sapiens), O75164; also: nearly all actives have a fitted effect of over 50% in size
Of the large screens only hits and unclear results are named; the others gave an inactive call. Calls follow the shape of the dose curve; as a rule, active = well fitted curve in the direction sought with a large enough effect; inconclusive = small, poorly fitted or top-dose-only effect, or another doubt; inactive = no such curve, though single readings can be large; an effect the other way counts as inactive or inconclusive.

CCN(CC)S(=O)(=O)c1ccc(N2CCOCC2)c(NC(=O)c2ccc(F)cc2)c1	none
NC(=O)CN1C(=O)C2CCCCN2C(=O)c2ccccc21 (configuration not stated)	none
CC(C)Cn1c(=O)c2ccccc2n2c(CCC(=O)N3CCN(c4ccccc4)CC3)nnc12	none (no result: Sfp PPTase inh)
CCNc1ncc2nc(-c3cc(F)cc(F)c3)c(=O)n(C)c2n1	none (no result: HP1b chromo inh, BAZ2B inh, TDP1 block, JMJD2A Tudor inh)
N#CCCn1cc(/C=C2\NC(=S)N(c3ccccc3)C2=O)c(-c2ccc(-c3ccccc3)cc2)n1	none
CC(C)N1CCc2c(sc(NC(=O)c3cc(-c4cccs4)nc4ccccc34)c2C(N)=O)C1	G9a block 11µM, Sfp PPTase inh inconclusive, BAZ2B inh 40µM, JMJD2A Tudor inh inconclusive
CCOc1ccc(NC(=O)Cn2c(=O)n(CCCS(=O)(=O)C3CCCCC3)c(=O)c3ccccc32)cc1	none (no result: Sfp PPTase inh)
COc1ccc(/C=N/Nc2cc(C)nc3ccccc23)cc1	Sfp PPTase inh 28.2µM, BAZ2B inh inconclusive (no result: G9a block)
CC(=O)c1cccc(OCC(O)CNCCc2ccc(Cl)cc2)c1 (configuration not stated)	G9a block inconclusive, BAZ2B inh 20µM, JMJD2A Tudor inh inconclusive (no result: TDP1 block)
COc1ccccc1OCCCOc1c(C)cc(C)cc1Br	none
CN(C)S(=O)(=O)c1cccc(NC(=S)N/N=C/c2ccco2)c1	none
CSc1ccc(CN2CCSCC2)cc1	G9a block 13µM, HP1b chromo inh inconclusive, BAZ2B inh 79µM, JMJD2A Tudor inh 13µM (no result: TDP1 block)
CC1CCN(CC(=O)NC2CCCCC2)CC1	G9a block inconclusive (no result: TDP1 block)
Oc1ccc(/C=C\c2cc(O)cc(O)c2)cc1	none (no result: HP1b chromo inh, BAZ2B inh, JMJD2A Tudor inh)
CC1CCN2c3cc(Cl)ccc3CC3(C(=O)OC(C)(C)OC3=O)C2C1 (configuration not stated)	none (no result: G9a block, Sfp PPTase inh, BAZ2B inh)
CCOc1ccccc1C(=O)NC1CCN(CC(=O)Nc2cc(OC)ccc2OC)CC1	none (no result: TDP1 block)
O=C(Oc1cccc(C(=S)N2CCOCC2)c1)c1cc([N+](=O)[O-])cc([N+](=O)[O-])c1	G9a block 35.5µM, BAZ2B inh inconclusive, JMJD2A Tudor inh inconclusive
COc1ccc(Nc2cc(C(=O)NCc3ccccn3)c3ccccc3n2)c(OC)c1	BAZ2B inh inconclusive (no result: HP1b chromo inh, JMJD2A Tudor inh)
CSc1ccc(CNc2ccccn2)cc1	G9a block 45µM
N#C/C(=C(/O)c1cccs1)c1nnc2n1CCCCC2	G9a block inconclusive, Sfp PPTase inh inconclusive, BAZ2B inh inconclusive
Clc1ccc(-n2nnnc2-c2ccccc2)cc1	G9a block 45µM
O=C(CNC(=S)N(CCCN1CCOCC1)Cc1cccs1)NCc1ccccc1Cl	G9a block 71µM
CN(CC(=O)Nc1ccc(N2CCOCC2)cc1)C(=O)c1cccc(Cl)c1Cl	G9a block inconclusive (no result: Sfp PPTase inh)
COc1ccccc1NS(=O)(=O)c1cc(NC(=O)CNC(=O)c2cc(C)cc(C)c2)ccc1C	none
CC[C@H](C)[C@H](NC(=O)[C@@H](NC(=O)[C@@H](NC(=O)[C@H](CCC(=O)O)NC(=O)[C@H](CCC(=O)O)NC(=O)[C@H](CCC(=O)O)NC(=O)[C@H](C)NC(=O)[C@@H](N)CC(C)C)C(C)C)C(C)C)C(=O)N[C@@H](CCCNC(=N)N)C(=O)N[C@@H](CO)C(=O)N[C@@H](C)C(=O)N[C@@H](CC(N)=O)C(=O)N[C@@H](Cc1ccccc1)C(=O)N[C@H](C(=O)N[C@@H](CC(=O)O)C(=O)N[C@@H](CC(N)=O)C(=O)O)[C@@H](C)O	none (no result: G9a block, HP1b chromo inh, BAZ2B inh, JMJD2A Tudor inh)
COc1cc(C=c2c3ccccc3n3c2cc(-c2ccccc2)[n+]3C)cc(OC)c1OC	HP1b chromo inh inconclusive, JMJD2A Tudor inh 31.6µM (no result: G9a block, Sfp PPTase inh, BAZ2B inh, TDP1 block)
COC(=O)/C=C1\SC(=NC(=O)c2cccc(Cl)c2)NC1=O	Sfp PPTase inh 45µM, BAZ2B inh inconclusive
Cc1ccccc1-c1cncnc1N(C)Cc1ccco1	Sfp PPTase inh 50µM, TDP1 block 22µM (no result: G9a block, HP1b chromo inh, BAZ2B inh, JMJD2A Tudor inh)
CCc1ccc(N(CC(=O)NCC2CCCO2)C(=O)CCC(=O)Nc2nccs2)cc1 (configuration not stated)	none (no result: TDP1 block)
O=C(NCCOc1ccccc1)c1ncn[nH]1	G9a block inconclusive, BAZ2B inh 50µM, JMJD2A Tudor inh 40µM
CCC(=O)c1ccc(OCC(O)Cn2nc(C)c(Br)c2C)cc1 (configuration not stated)	none (no result: TDP1 block)
COc1ccc(OC)c(CN2CCC(Cc3ccccc3)CC2)c1	HP1b chromo inh inconclusive, BAZ2B inh 56µM, JMJD2A Tudor inh 50µM (no result: G9a block)
COc1ccc(CN2CCN(C(=O)CC(C)C)CC2)cc1	HP1b chromo inh inconclusive, BAZ2B inh inconclusive, JMJD2A Tudor inh 7.9µM (no result: G9a block, TDP1 block)
O=C(c1ccccc1)c1ccc2nc(-c3ccco3)c(-c3ccco3)nc2c1	G9a block 3.2µM, Sfp PPTase inh 7.1µM, HP1b chromo inh 16µM, BAZ2B inh 14µM, JMJD2A Tudor inh 13µM
CC(C)c1cc(-c2n[nH]c(=S)n2Cc2ccccc2)cs1	G9a block inconclusive
CCC(=O)Nc1ccc(OCc2nc3ccccc3s2)cc1	G9a block 10µM, Sfp PPTase inh 44.7µM (no result: BAZ2B inh)
COc1cc(NS(=O)(=O)c2ccc(NS(=O)(=O)c3ccccc3)cc2)nc(OC)n1	G9a block 56.2µM, BAZ2B inh inconclusive
Clc1ccc2[nH]c3c(c2c1)CCc1cn[nH]c1-3	G9a block 35µM, HP1b chromo inh inconclusive, BAZ2B inh inconclusive, JMJD2A Tudor inh 79µM
COCCNC(=O)c1ccc2c(=O)n(CCOC)c(SCC(=O)c3c[nH]c4ccccc34)nc2c1	none (no result: Sfp PPTase inh)
O=C(O)CN1C(=O)/C(=C\c2ccc(OC(=O)c3ccco3)cc2)SC1=S	G9a block 8.91µM, Sfp PPTase inh 44.7µM, JMJD2A Tudor inh inconclusive
CC(=O)NC1C(=O)N(Cc2ccccc2)c2ccc(Br)cc21 (configuration not stated)	G9a block 39.8µM
COc1ccc(Cl)cc1NC(=O)CN(C)C(=O)c1ccc2c(c1)OCCO2	G9a block 40µM (no result: Sfp PPTase inh)
O=C(COC(=O)CNC(=O)C1CCCCC1)Nc1ccccc1Cl	none (no result: Sfp PPTase inh)
CNC(=O)c1[nH]cnc1C(=O)NCC(=O)OC(C)(C)C	G9a block inconclusive (no result: TDP1 block)
Nc1ccc(N2CCCCC2)c2nonc12	Sfp PPTase inh inconclusive, HP1b chromo inh inconclusive, BAZ2B inh 25µM, JMJD2A Tudor inh 56µM (no result: G9a block)
CCc1cccc(NC(=O)CSc2ncc3c(n2)-c2ccccc2N(CC)S3(=O)=O)c1	none (no result: Sfp PPTase inh)
O=C(NNc1nc(-c2ccccc2)cs1)c1ccc(F)cc1	G9a block 20µM, Sfp PPTase inh inconclusive

Screens from PubChem.
